Reference: the supplement of paper PMC9334596
Several values for one entry are separate records, joined by “and”; a condition that tells them apart may be missing. Equal entries are not always repeated. In all, about 5,300 compounds were measured (“PER2::LUC luminescence relative to vehicle control”: median about 0.96, highest 2% from about 1.3 on). Only a selection was taken, and the highest values are over-represented in it overall.

System: mPer2Luc MEF
Test: PER2::LUC luminescence relative to vehicle control (fold of vehicle); higher = higher PER2::LUC reporter signal
Conditions: 10 µM
How it was run: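 Mouse embryonic fibroblasts carrying the mPer2Luc reporter were seeded at ~3000 cells per well in 384-well plates, 48 h before compounds from commercial libraries were added at 10 μM. Cells were grown in DMEM with 10% FBS at 37 °C and 5% CO2. Luminescence was read with the ONE-Glo luciferase assay system 24 h and 30 h after treatment, followed by an alamarBlue viability assay. The value is PER2::LUC luminescence as fold of vehicle control.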

Row | SMILES | PER2::LUC luminescence (time after treatment 24 h) | PER2::LUC luminescence (time after treatment 30 h)
1 | OCC1C(O)C(O)C2C(O)CCN12 (stereo not given) | 1.1 | 1.08
2 | COC(N)=O | 1.07 | 1.01
3 | CC(=O)Oc1ccc(/C=C/c2cc(OC(C)=O)cc(OC(C)=O)c2)cc1 | 1.76 | 1.65
4 | NC(CCCCCP(=O)(O)O)C(=O)O (racemic) | 1.22 | 1.09
5 | NCC(CC(=O)O)c1ccc(Cl)s1 (racemic) | 1.04 | 0.985
6 | C[C@@H]1OC(=O)[C@H]2C[C@H]3CCCC[C@@H]3[C@@H](/C=C/[C@H]3CCC[C@H](C)N3C)[C@@H]12 | 0.807 | 0.884
7 | COC1=CC(=O)O[C@@H](/C=C/c2ccc3c(c2)OCO3)C1 | 0.149 | 0.152
8 | NCCc1ccccc1 | 1.03 | 1.04
9 | NC(=O)CI | 1.59 | 1.31
10 | NNC(N)=O | 1.09 | 0.875
11 | Cc1ncc(C[n+]2csc(CCO)c2C)c(=O)[nH]1 | 1.01 | 0.895
12 | N=C(N)NCCCCCCCCCCNC(=N)N | 0.972 | 0.965
13 | NCCc1c[nH]c2ccc(O)cc12 | 0.925 | 0.97
14 | CCCCCCC(=O)CCCCCC/C=C/C[C@@H](O)[C@H](O)[C@@](N)(CO)C(=O)O | 1.26 | 1.35
15 | O=C(O)[C@@H]1C[C@H]2C[C@@H](CP(=O)(O)O)CC[C@H]2CN1 | 1.03 | 0.966
16 | CCN(CC)C(=O)NC1CC2c3cccc4[nH]cc(c34)CC2N(C)C1 (stereo not given) | 0.846 | 0.986
17 | COC1=CC(=O)O[C@@H](CCc2ccc3c(c2)OCO3)C1 | 0.859 | 0.763
18 | COC1=CC(=O)O[C@@H](/C=C/c2ccccc2)C1 | 1.28 | 1.35
19 | C=CCN1CC[C@@]2(C)c3cc(O)ccc3C[C@@H]1C2C (single isomer, unassigned; (+)) | 0.969 | 0.939
20 | Cn1cnc(CCN)c1 | 0.826 | 0.66
21 | COc1c2c3c4c(c(OC)c(=O)c5c(O)cc(OC)c(c6c(OC)cc(O)c(c1=O)c63)c54)[C@@H](C(C)=O)[C@@](C)(O)C2 | 1.14 | 1.06
22 | CC(=O)OCC1=C[C@H]2[C@@H]3C(C)(C)[C@]3(OC(=O)Cc3ccccc3)C[C@@H](C)[C@]2(O)[C@@H]2C=C(C)C(=O)[C@@]2(O)C1 | 1.21 | 1.09
23 | O=C(O)CF | 1.08 | 1.08

Row | SMILES | PER2::LUC luminescence (time after treatment 24 h) | PER2::LUC luminescence (time after treatment 30 h)
24 | O=[N+]([O-])c1ccc([As](=O)(O)O)cc1 | 1.13 | 0.866
25 | CC[C@H](C)[C@@H]([C@@H](CC(=O)N1CCC[C@H]1[C@H](OC)[C@@H](C)C(=O)N[C@H](C)[C@@H](O)c1ccccc1)OC)N(C)C(=O)[C@@H](NC(=O)[C@@H](NC)C(C)C)C(C)C | 0.378 | 0.38
26 | CC(=O)Nc1cc([As](=O)(O)O)ccc1O | 1.04 and 1.02 | 1.06 and 0.878
27 | COc1ccc(O)c(C(C)(C)C)c1.COc1ccc(O)cc1C(C)(C)C | 0.868 | 1.18
28 | CCCC(=O)O[C@@H]1[C@@H](C)[C@@]2(O)[C@@H](C=C(CO)C[C@]3(O)C(=O)C(C)=C[C@@H]23)[C@@H]2C(C)(C)[C@]12OC(=O)CCC | 1.13 | 0.899
29 | Cc1[nH]c2ccc(O)cc2c1CCN | 1.08 and 1.05 | 0.977 and 1.35
30 | CN(C(=O)Cc1ccc(Cl)c(Cl)c1)[C@H](CN1CCCC1)c1cccc(N=C=S)c1 | 0.676 | 0.687
31 | C=CCc1ccc(OC)cc1 | 0.993 | 0.968
32 | CC(=O)OC12CC(C)C3(O)C4C=C(C)C(=O)[C@@]4(O)CC(CO)=C[C@H]3C1C2(C)C (stereo not given in full) | 1.15 | 0.967
33 | CCCN1C[C@H](C)N([C@H](c2ccc(C(=O)N(CC)CC)cc2)c2cccc(OC)c2)C[C@H]1C | 0.894 | 0.899
34 | CC1(C)C(=O)N(c2ccc(C#N)c(C(F)(F)F)c2)C(=S)N1c1ccc(C(N)=O)c(F)c1 | 1.06 | 1.11
35 | O=[N+]([O-])c1cc([As](=O)(O)O)ccc1O | 1.08 | 1.54
36 | COc1cc2c(cc1F)C(c1ccccc1Cl)=Nc1c(n[nH]c1C)N2 | 0.461 | 0.367
37 | NCCc1ccccn1 | 0.99 | 1.45
38 | C=C(C)c1cc2cc(C(C)=O)c(O)cc2o1 | 1.31 | 1.39
39 | NCCc1ccc(O)cc1 | 1.03 and 0.947 | 0.942 and 0.934
40 | CC(C)CC(NC(=O)C(Cc1ccccc1)NC(=O)CNC(=O)C(C)NC(=O)C(N)Cc1ccc(O)cc1)C(=O)O (stereo not given) | 1.03 | 0.904
41 | CC1=C[C@]23C(=O)[C@@H](C=C(CO)[C@@H](O)[C@]2(O)[C@H]1O)[C@H]1[C@@H](C[C@H]3C)C1(C)C | 0.981 | 0.957
42 | COc1cc(=O)oc(/C=C/C=C/C=C/C(C)=C/[C@@]2(C)O[C@H](C)[C@](C)(O)[C@H]2O)c1C | 0.952 | 0.913
43 | COc1ccc(/C=C/c2cc(O)cc(O)c2)cc1 | 1.69 | 1.76
44 | COc1ccc(C(C)(C)C)cc1CN[C@H]1C2CCN(CC2)[C@H]1C(c1ccccc1)c1ccccc1 | 0.868 | 0.939
45 | Cc1o[nH]c(=O)c1CC(N)C(=O)O (racemic) | 0.875 | 0.984
